Compound activity deposited in PubChem BioAssay by several laboratories.
CR mimetic SO = reduction of superoxide in aged yeast, primary screen, HTS; 0.18% of 330,000 active; S. cerevisiae aged cells, superoxide DHE fluorescence; stronger effect = lower value; AID 2690, 2010; superoxide response (% of plate mean), % at 10 µM;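 active = superoxide response under a set limit, about three screen SD below normal, cut at about 65% in these data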;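 note: yeast aged for seven days with compound at 30 °C before DHE staining; 100% = average MFI of all compound-treated wells on the plate with controls excluded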
Mot1-301 SUMO = yeast Mot1-301 growth rescue at high temperature, primary screen, SUMOylation pathway inhibitor project, S. cerevisiae, ATP luminescence, 38.5C | 1% of 320,000 active | growth rescue, % at 18.8 µM | AID 2716, 2010 | S. cerevisiae Mot1-301 growth rescue; percent above DMSO median, 100 means doubled;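 active = every valid replicate shows activation above 250% relative to neutral control wells; inactive = the rest, any valid replicate at or below 250%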;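 note: OY570 slx delta 5 strain wells were the positive control but not used for scaling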
aDG glyco act = activators of alpha-DG glycosylation, primary screen, uHTS, Pro5-aDG cells, AlphaScreen. alpha-DG glycosylation AlphaScreen (IIH6); 0% Pro5, 100% B10-LARGE cell signal. activation, % at 10 µM. 0.22% of 360,000 active. AID 624168, 2012;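 active = activation of at least 8% versus controls, or a plate z-score of at least 8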;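 note: Pro5 are CHO cells carrying HIG-tagged alpha-DG that lacks glycosylation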
H9c2 protect = cardioprotection against H2O2-induced cell death, primary screen, uHTS, H9c2 cells, ATPLite luminescence; 0.63% of 360,000 active; AID 588492, 2011; H9c2 cardiomyocytes, H2O2 injury protection, 2 h; protection from H2O2 cell death, % at 20 µM;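 active = compounds giving at least 50% protection of heart cells from peroxide-induced death in the single-dose screen, raw or plate-pattern-corrected value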;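 note: 0% = DMSO wells with peroxide and 100% = DMSO wells without peroxide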
FAS TE block = FAS thioesterase domain inhibitors, primary screen, biochemical, fluorescence intensity, uHTS. Fatty acid synthase (Homo sapiens), P49327. recombinant FAS-TE, OMFH fluorogenic substrate, fluorescence endpoint. inhibition, % at 15 µM. 0.67% of 360,000 active;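 active = compounds whose normalised, plate-corrected inhibition of enzyme fluorescence in the single-dose primary screen is 50% or more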;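 note: 0% = DMSO with enzyme and 100% = substrate without enzyme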
MPTP block = mitochondrial permeability transition pore inhibitors, primary screen, biochemical, isolated mouse mitochondria, absorbance; Ca2+ swelling absorbance, 30 min; inhibition, % at 10 µM; 1.4% of 360,000 active;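 active = inhibition of 50% or more, scaled per plate between neutral and stimulator controls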;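 note: 0% = DMSO wells given calcium and 100% = 1 mM EGTA wells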
Starred values were filed as active, the others as inactive; · = no result given. Sampled rows, rich in hits. Any-hit rate of the full collection: about 3.8%.

SMILES	CR mimetic SO	Mot1-301 SUMO	aDG glyco act	H9c2 protect	FAS TE block	MPTP block
O=C1[C@H]2[C@@H](c3ccc(F)cc3)N3C(=O)N(c4ccccc4)C(=O)[C@@]3(Cc3ccc(Cl)cc3)[C@H]2C(=O)N1C1CCCCC1	101.2	8.2	0.4	-10.6	93.6*	0.8
Cc1cccc(C(=O)NC(C(=O)Nc2nc(-c3ccccn3)cs2)C(C)C)c1 (configuration not stated)	109.3	-9.2	3.4	65.6*	-0.9	-0.2
CC(C)S(=O)(=O)NC(=O)C1(C)CCN1C(=O)Cc1ccccc1Cl (configuration not stated)	·	·	-0.2	-1.8	-5.4	0.6
CNc1nc(NCCOc2ccccc2Cl)c2sccc2n1	·	·	1.6	-14.4	-2.1	1.4
Cc1cc(N/N=C/c2ccc([N+](=O)[O-])o2)nc2ccccc12	110.8	-6.2	8.2*	9.9	-9.4	5.2
COc1ccc(CN2CCNC(=O)C2CC(=O)NCCc2c[nH]c3ccccc23)c(OC)c1 (configuration not stated)	107.7	523.7*	-0.2	1.9	-4.8	-2.0
CC(C)(C)NC(=O)C(c1ccncc1)n1c(-c2ccc(C(F)(F)F)cc2)nc2ccccc21 (configuration not stated)	·	·	0.2	·	·	2.8
O=c1c2sc3nc(N4CCOCC4)c4c(c3c2ncn1-c1ccccc1)CCCC4	101.7	1.3	0.3	2.1	42.5	-3.0
O=S1(=O)CCOC[C@H](c2ccccc2)N1Cc1cccc(F)c1	97.7	-2.3	0.6	3.3	-7.8	-0.5
Cc1ccc(C)c(OCC(=O)NNC(=O)CSC(=S)N2CCCC2)c1	102.0	331.6*	0.1	2.5	-7.9	-0.7
CCOc1ccc(CNC(=S)NCc2ccc(OCC)cc2)cc1	97.5	16.0	0.7	-2.0	-0.4	3.7
Cc1cc(SCC(=O)c2ccc(O)c(O)c2)n2nc(C)c(-c3ccccc3)c2n1	111.9	-4.8	0.2	71.4*	12.6	17.3
COC(=O)c1cc(=O)nc(NNC(C)=O)s1	·	·	-0.1	4.9	-6.4	-0.9
O=C(N/N=C/c1c(O)ccc2ccccc12)c1ccc(CO)nc1	101.9	-26.5	0.3	59.4*	2.3	0.2
Cc1cccc(C)c1OCC(O)CN1CCc2ccccc2C1 (configuration not stated)	91.1	2.3	-0.1	-6.3	0.5	-1.1
COC(=O)c1ccc(C(=O)OC)c(NC(=O)COC(=O)C23CC4CC(CC(O)(C4)C2)C3)c1	101.4	181.1	-0.1	87.8*	-0.9	-2.1
COCCCN(C(=O)Nc1ccc(C)c(C)c1)C(C)c1ccccn1 (configuration not stated)	96.1	206.2	0.0	-3.6	-5.2	-0.3
Cc1ccc2nc(CSc3nc(C)cc(C)c3C#N)[nH]c2c1	107.5	29.6	0.3	2.3	78.5*	3.3
Cc1ccc(NC(=O)c2oc3ccccc3c2COC(C)C)cc1S(=O)(=O)N1CCOCC1	96.6	-0.4	0.0	13.0	26.5	0.6
O=C(NNc1nc2ccccc2s1)c1ccccc1F	90.7	9.0	-0.2	30.7	-22.7	-0.3
CC(OC(=O)CCC1CCCC1)C(=O)Nc1ccccc1[N+](=O)[O-] (configuration not stated)	114.8	3.8	-0.1	-4.1	22.6	-2.7
COc1cc(OC)cc(-c2oc3cccnc3c2C#CCCO)c1	101.3	16.8	0.2	56.2*	-1.3	0.9
CC(C)[C@@H]1Cc2[nH][nH]c(=O)c2[C@H](C(C)C)O1	·	·	0.2	·	-21.1	-1.6
N#C/C(=C/c1ccc(O)c(O)c1)C(=O)NCc1ccc(Cl)cc1	88.1	-9.2	-0.3	65.1*	8.2	-0.5
COc1ccccc1NS(=O)(=O)c1ccccc1C#N	124.9	-7.0	0.1	0.0	-1.3	-0.8
C=CCNC(=O)c1onc(CSc2cccc(Cl)c2)c1C(=O)O	·	0.0	-0.1	-2.7	-6.7	-0.6
CN(C)S(=O)(=O)c1cccc(NC(=S)NC(=O)c2ccco2)c1	·	·	-0.3	0.8	1.7	-1.7
COc1cc([N+](=O)[O-])cc(/C=N/NC(=O)C(C)Nc2ccccc2C)c1O (configuration not stated)	118.0	-5.7	0.0	63.2*	36.7	0.3
